# In PubChem BioAssay (NCATS):
# Results filed as inconclusive are left out. Where a call stands in place of a potency, no number is given. The source made the active and inactive calls. Unless noted, calls follow the shape of the dose curve; as a rule, active = well fitted curve in the direction sought with a large enough effect; inconclusive = small, poorly fitted or top-dose-only effect, or another doubt; inactive = no such curve, though single readings can be large; an effect the other way counts as inactive or inconclusive. *1 amine or outer side, *2 acyl side, *3 side chain or, on linkers, in order; H or OH if unused. Where a SMILES comes first, the peptide text is derived from it. [ ]: non-standard residue; d: D form. X5 = CC(CC(O[*:1])C(=O)[*:2])C(=O)O; NMeV = CN[CH](C(=O)O)C(C)C; NMeA = CN[CH](C)C(=O)O; βAla = NCCC(=O)O
# How the values were obtained:
# [1] = system: Zika virus NS2B-NS3 protease (unlinked complex); experiment: Primary screen GU Rhodamine qHTS for Zika virus inhibitors: Unlinked NS2B-NS3 protease assay (AID 1347159); also: nearly all actives have a fitted effect of over 60% in size
# In short: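 Noncovalent NS2B hydrophilic domain/NS3 protease complex (25 nM final) in 10 mM Tris-HCl pH 8.0, 0.01% Tween 20, preincubated 15 min with compounds (up to 114 microM), then 1.5 microM Rhodamine110 substrate. Fluorescence change over 15 min fitted to 4-parameter Hill.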
# [2] = Primary qHTS for inhibitors of nuclear receptor binding SET domain protein 2 (NSD2) in an isogenic RCH-ACV NSD2 p.E1099K mutant (9B) (AID 1645876); also: nearly all actives have a fitted effect of over 70% in size; also: potency is read from the fitted curve at half-maximal effect
# [3] = Primary qHTS for inhibitors of nuclear receptor binding SET domain protein 2 (NSD2) in an RCH-ACV wild type WT cells (2C) (AID 1645877); also: nearly all actives have a fitted effect of over 70% in size; also: potency is read from the fitted curve at half-maximal effect
# [4] = Primary fluorescence-based thiol-reactive (MSTI) qHTS assay for identification of artifact compounds. (AID 1845221); also: nearly all actives have a fitted effect of over 65% in size; also: potency is read from the fitted curve at half-maximal effect;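 as to activity change, negative = thiol reactive: thiol-reactive compounds lower the probe fluorescence signal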
# In short: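 First, 4 uM MSTI in 2% DMSO/PBS pH 7.4 was dispensed; next, compounds were added; then plates sat 1 h at room temperature without light. Finally, emission at 598 nm was recorded.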
# [5] = Primary redox qHTS assay for identification of artifact compounds. (AID 1845223)
# In short: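 Amplex Red (25 uM) and HRP (250 mU/mL) in HBSS, with compounds for 15 min, then 250 uM DTT for 30 min, room temperature, dark. Fluorescence 525/598 nm read; normalized to DMSO and 10 uM DA3003; Hill fit.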
# HEK293 = experiment: Cytotoxic Profiling of Annotated Libraries Using Quantitative High-Throughput Screening (AID 1296008); conditions: Five cell lines viability, CellTiter-Glo ATP luminescence, 48-72 h; max response: stronger effect = lower value; also: nearly all actives have a fitted effect of over 60% in size; also: potency is read from the fitted curve at half-maximal effect
# In short: (§1)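 Compounds were pin-transferred onto cells and incubated 48 or 72 hr at 37 degree Celsius, 95% humidity. CellTiter-Glo was added, plates sat 10 min at room temperature, then ATP-coupled luminescence was imaged as the viability read-out.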
# KB-3-1 = experiment: as above; conditions: Five cell lines viability, CellTiter-Glo ATP luminescence, 48-72 h; max response: stronger effect = lower value
# In short: as §1
# SKOV3 = experiment: Primary qHTS to identify gynecologic anti-cancer compounds using libraries of approved drugs and bioactive compounds (AID 1345084); conditions: Gynecologic cancer cell panel viability, ATPlite luminescence, 48 h; series mostly up to 57.5 µM; also: nearly all actives have a fitted effect of over 55% in size; also: potency is read from the fitted curve at half-maximal effect
# In short: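 48 h compound exposure at 37 C, 5% CO2; five-point qHTS. ATPlite luminescence readout of cell ATP.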
# HaCat [6] = experiment: Cytotoxic Profiling of Annotated Libraries Using Quantitative High-Throughput Screening (AID 1296008); conditions: Five cell lines viability, CellTiter-Glo ATP luminescence, 48-72 h; max response: stronger effect = lower value; also: nearly all actives have a fitted effect of over 60% in size; also: potency is read from the fitted curve at half-maximal effect
# In short: as §1
# NIH3T3 = experiment: qHTS assay to identify novel small-molecules to repurpose for Merkel cell carcinoma treatment (AID 1296009); conditions: MCC and control cell lines, CellTiter-Glo viability, 72 h; at 44.8 µM (top of the series) unless noted; also: nearly all actives have a fitted effect of over 60% in size
# In short: (§2)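 qHTS format: cells treated with library compounds in DMSO across 8 (NPC) or 11 (MIPE) concentrations. Readout after 72 hr at 37 degree celsius was CellTiter-Glo luminescence.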
# [7] = target: Cytochrome P450 2D6 (Homo sapiens) (UniProt P10635); experiment: Cytochrome P450 family 2 subfamily D member 6 (CYP2D6) small molecule antagonists: luciferase biochemical (cell-free) qHTS assay (AID 1645840; active = well fitted curve in the direction sought with a large enough effect in the repeat runs; an effect the other way counts as inactive or inconclusive; also: nearly all actives have a fitted effect of over 55% in size; also: potency is read from the fitted curve at half-maximal effect)
# Cytochrome P450 2D6 (Homo sapiens), sequence (P10635 whole entry, looked up): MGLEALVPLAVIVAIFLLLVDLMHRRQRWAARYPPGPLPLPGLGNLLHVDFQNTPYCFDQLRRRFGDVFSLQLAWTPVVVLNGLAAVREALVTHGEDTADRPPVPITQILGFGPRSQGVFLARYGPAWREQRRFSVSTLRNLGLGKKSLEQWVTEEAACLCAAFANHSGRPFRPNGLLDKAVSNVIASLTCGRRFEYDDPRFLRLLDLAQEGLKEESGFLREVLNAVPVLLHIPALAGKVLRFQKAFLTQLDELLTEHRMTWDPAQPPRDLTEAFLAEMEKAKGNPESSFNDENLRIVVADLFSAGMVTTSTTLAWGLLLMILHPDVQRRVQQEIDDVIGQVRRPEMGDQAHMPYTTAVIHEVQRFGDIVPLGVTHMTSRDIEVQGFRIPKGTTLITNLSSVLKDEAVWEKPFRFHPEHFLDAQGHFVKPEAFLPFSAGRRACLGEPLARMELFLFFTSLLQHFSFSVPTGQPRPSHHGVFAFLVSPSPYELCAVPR
# In short: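 P450-Glo luminescent screen: recombinant CYP2D6 enzyme–proluciferin substrate mix preincubated with compound 10 min at room temperature, then NADPH regeneration added for 1 h at room temperature. Detection reagent added for 20 min; luciferin light read as relative luminescence units.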
# [8] = target: Cytochrome P450 2C9 (Homo sapiens) (UniProt P11712); experiment: Cytochrome P450 family 2 subfamily C member 9 (CYP2C9) small molecule antagonists: luciferase biochemical (cell-free) qHTS assay (AID 1645842; active = well fitted curve in the direction sought with a large enough effect in the repeat runs; an effect the other way counts as inactive or inconclusive; also: nearly all actives have a fitted effect of over 55% in size; also: potency is read from the fitted curve at half-maximal effect)
# Cytochrome P450 2C9 (Homo sapiens), sequence (P11712 whole entry, looked up): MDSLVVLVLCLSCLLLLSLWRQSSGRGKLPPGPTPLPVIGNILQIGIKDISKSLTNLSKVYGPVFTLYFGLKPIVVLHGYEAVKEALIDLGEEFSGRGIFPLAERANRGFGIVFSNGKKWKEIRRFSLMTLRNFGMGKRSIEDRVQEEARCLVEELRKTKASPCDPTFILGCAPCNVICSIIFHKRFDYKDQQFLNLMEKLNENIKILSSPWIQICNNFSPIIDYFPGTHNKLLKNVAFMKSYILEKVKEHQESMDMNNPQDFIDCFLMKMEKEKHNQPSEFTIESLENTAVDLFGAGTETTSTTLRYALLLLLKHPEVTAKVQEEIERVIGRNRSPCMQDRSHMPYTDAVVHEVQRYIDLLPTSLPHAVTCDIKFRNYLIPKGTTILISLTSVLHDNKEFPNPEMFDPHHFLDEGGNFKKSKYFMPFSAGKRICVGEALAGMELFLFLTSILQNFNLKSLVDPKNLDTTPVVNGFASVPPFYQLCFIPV
# In short: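 Luminescence, after 20 min with luciferin detection reagent, reflected CYP2C9 turnover during a 1 h NADPH-driven reaction at 37C. Enzyme-substrate mix contained 0.4% bovine serum albumin and was preincubated with compound 10 min at room temperature.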
# CRL-7250 = normal cell line; experiment: qHTS assay to identify novel small-molecules to repurpose for Merkel cell carcinoma treatment (AID 1296009); conditions: MCC and control cell lines, CellTiter-Glo viability, 72 h; series mostly up to 92 µM; also: nearly all actives have a fitted effect of over 60% in size
# In short: as §2
# HACAT [9] = experiment: as above; conditions: MCC and control cell lines, CellTiter-Glo viability, 72 h; at 44.8 µM (top of the series) unless noted
# In short: as §2
# [10] = target: Catechol O-methyltransferase (Homo sapiens) (UniProt P21964); experiment: Confirmatory Screen for Target Class Profiling of Small Molecule Inhibitors of Methyltransferases (AID 1745852); conditions: MTase-Glo luminescence, SAH detection, recombinant enzyme; measured here: COMT max response; stronger effect = lower value
# Catechol O-methyltransferase (Homo sapiens), sequence (P21964 whole entry, looked up): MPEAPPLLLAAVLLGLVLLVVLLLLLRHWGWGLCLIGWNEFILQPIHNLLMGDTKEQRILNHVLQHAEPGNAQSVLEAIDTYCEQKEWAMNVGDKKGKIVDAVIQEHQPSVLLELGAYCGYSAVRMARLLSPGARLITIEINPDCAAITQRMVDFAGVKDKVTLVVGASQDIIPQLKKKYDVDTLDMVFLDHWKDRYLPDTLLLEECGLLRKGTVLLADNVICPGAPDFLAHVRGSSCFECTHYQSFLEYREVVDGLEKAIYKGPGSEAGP
# [11] = target: Guanidinoacetate N-methyltransferase (Homo sapiens) (UniProt Q14353); experiment: as above; conditions: activity change, negative = inhibition: at 57.3 µM (top of the series) unless noted
# [12] = target: Nicotinamide N-methyltransferase (Homo sapiens) (UniProt P40261); experiment: as above; conditions: MTase-Glo luminescence, SAH detection, recombinant enzyme; measured here: NNMT max response; stronger effect = lower value
# Nicotinamide N-methyltransferase (Homo sapiens), sequence (P40261 whole entry, looked up): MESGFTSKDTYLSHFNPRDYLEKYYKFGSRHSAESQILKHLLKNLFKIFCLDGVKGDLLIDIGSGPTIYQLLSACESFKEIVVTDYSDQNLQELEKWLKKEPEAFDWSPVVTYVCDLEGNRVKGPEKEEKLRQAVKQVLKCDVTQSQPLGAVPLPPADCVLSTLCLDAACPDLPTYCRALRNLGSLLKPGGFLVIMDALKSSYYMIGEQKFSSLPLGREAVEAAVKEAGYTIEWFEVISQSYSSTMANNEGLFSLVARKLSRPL
# [13] = target: Phenylethanolamine N-methyltransferase (Homo sapiens) (UniProt P11086); experiment: as above; conditions: MTase-Glo luminescence, SAH detection, recombinant enzyme; measured here: PNMT max response; stronger effect = lower value
# Phenylethanolamine N-methyltransferase (Homo sapiens), sequence (P11086 whole entry, looked up): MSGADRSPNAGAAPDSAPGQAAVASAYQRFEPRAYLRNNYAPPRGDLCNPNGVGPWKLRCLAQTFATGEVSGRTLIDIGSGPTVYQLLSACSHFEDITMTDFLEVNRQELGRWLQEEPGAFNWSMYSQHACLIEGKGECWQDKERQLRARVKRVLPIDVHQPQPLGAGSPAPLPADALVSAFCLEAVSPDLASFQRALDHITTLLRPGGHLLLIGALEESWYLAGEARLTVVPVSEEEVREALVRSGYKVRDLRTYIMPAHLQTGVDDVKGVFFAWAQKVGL
# [14] = P-glycoprotein substrates identified in KB-3-1 adenocarcinoma cell line, qHTS therapeutic library screen (AID 1346986); also: nearly all actives have a fitted effect of over 60% in size
# In short: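 Resistance attributable to P-gp was assessed by comparing AC50 in KB-8-5-11 with parental KB-3-1 and by tariquidar reversal. Cells were exposed 72 h and viability read by CellTiter-Glo.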
smiles,measurement,setting,value
COC1CC(O[C@H]2CC[C@@]3(C)C(CCC4C3CC[C@]3(C)C(C5=CC(=O)OC5)CCC43O)C2)OC(C)C1OC1OC(COC2OC(CO)C(O)C(O)C2O)C(O)C(O)C1O (stereo partly drawn),Potency,[1],inactive
same,Potency,[2],975 nM (active)
same,Potency,[3],1730 nM (active)
same,"activity change, negative = thiol reactive",[4],0.284% [at 11.5 µM] (inactive)
same,redox activity (% of DA3003),[5],16.1% [at 11.5 µM] (inactive)
same,Potency,HEK293,1740 nM (active)
same,Potency,KB-3-1,2760 nM (active)
same,Potency,SKOV3,3160 nM (active)
C=C(C)C(=O)O[C@H]1[C@@H]2[C@H](C)C(=O)O[C@@H]2C[C@@H](C)[C@@H]2C=CC(=O)[C@]21C,Potency,[1],inactive
same,Potency,[2],2010 nM (active)
same,Potency,[3],1790 nM (active)
same,Potency,[4],inactive
same,Potency,[5],inactive
same,Potency,HEK293,3600 nM (active)
same,Potency,KB-3-1,3210 nM (active)
CN1C(=O)[C@]23CC4C(C)(C)[C@@]5(C[C@@]41CN2CC[C@@]3(C)O)C(=O)Nc1c5ccc2c1OC=CC(C)(C)O2 (stereo partly drawn),Potency,[2],inactive
same,Potency,[3],inactive
same,max response,HaCat [6],-7.56% (inactive)
same,max response,KB-3-1,1.88% (inactive)
same,Potency,SKOV3,inactive
C[C@]12CC[C@@H](O[C@@H]3O[C@H](CO)[C@@H](O)[C@H](O)[C@H]3O)C[C@@]1(O)CCC1C2CC[C@]2(C)[C@@H](C3=CC(=O)OC3)CC[C@]12O (stereo partly drawn),Potency,[1],inactive
same,Potency,[2],79.6 nM (active)
same,Potency,[3],112 nM (active)
same,Potency,[5],inactive
same,Potency,HaCat [6],1000 nM (active)
same,Potency,KB-3-1,200 nM (active)
same,outcome,NIH3T3,inactive [at 17.4 µM]
same,Potency,SKOV3,355 nM (active)
COc1ccc2[nH]c(-c3ccccc3)c(CCN(C)C)c2c1,Potency,[7],2130 nM (active)
same,Potency,[8],16900 nM (active)
same,Potency,[5],inactive
same,outcome,HaCat [6],inactive
same,Potency,CRL-7250,inactive
same,outcome,HACAT [9],inactive
same,Potency,SKOV3,inactive
Clc1ccc([C@]23CNC[C@H]2C3)cc1Cl,Potency,[1],inactive
same,Potency,[2],inactive
same,Potency,[3],inactive
same,activity,[10],-0.0723%
same,"activity change, negative = inhibition",[11],2.99%
same,activity,[12],-7.01%
same,activity,[13],-90.8%
same,Potency,[4],inactive
same,Potency,[5],inactive
same,outcome,HaCat [6],inactive
same,max response,KB-3-1,-2.06% (inactive)
same,outcome,HACAT [9],inactive
CCC(C)C1NC(=O)C2CCCN2C(=O)C(CC(C)C(=O)O)OC(=O)CCNC(=O)C(C)N(C)C(=O)C(C(C)C)N(C)C1=O (stereo not drawn) (cyclo([X5]PI[NMeV][NMeA][βAla]); configuration not given here),Potency,[14],inactive
same,Potency,[1],inactive
same,Potency,[2],inactive
same,Potency,[3],inactive
same,Potency,[4],inactive
same,Potency,[5],inactive
same,max response,HaCat [6],4.66% (inactive)
same,outcome,KB-3-1,inactive
same,Potency,SKOV3,inactive
O=C(N[C@H]1CN2CCC1CC2)c1cc2cccc(Cl)c2s1,Potency,[7],16900 nM (active)
same,Potency,[8],inactive
same,Potency,[5],inactive
same,max response,HaCat [6],-4.19% (inactive)
same,max response,KB-3-1,2.28% (inactive)
same,Potency,SKOV3,inactive
C=C1C(=O)O[C@@H]2[C@H]3C(=C)[C@@H](O)C[C@H]3C(=C)C[C@@H](O)[C@@H]12,Potency,[2],16300 nM (active)
same,Potency,[3],6490 nM (active)
same,Potency,[4],5320 nM (active)
same,Potency,[5],inactive
same,max response,HaCat [6],-4.6% (inactive)
same,max response,KB-3-1,6.92% (inactive)
same,Potency,SKOV3,inactive
C=C[C@H]1CN2CCC1C[C@H]2[C@H](O)c1ccnc2ccccc12 (stereo partly drawn),Potency,[1],inactive
same,Potency,[2],inactive
same,Potency,[3],inactive
same,Potency,[4],inactive
same,Potency,[5],inactive
same,max response,HaCat [6],-26.7% (inactive)
same,max response,KB-3-1,2.39% (inactive)
same,Potency,SKOV3,inactive
CCC1CN2CCc3cc(OC)c(OC)cc3C2CC1CC1=NCCc2cc(O)c(OC)cc21 (stereo not drawn),Potency,[1],inactive
same,Potency,[2],inactive
same,activity,[10],-74.9%
same,"activity change, negative = inhibition",[11],-9.58% [at 29.8 µM]
same,activity,[12],-6.53%
same,activity,[13],-6.3%
same,outcome,HaCat [6],inactive
same,max response,KB-3-1,-7.09% (inactive)
same,outcome,HACAT [9],inactive [at 17.4 µM]
same,Potency,SKOV3,inactive
CCCCCn1cc(C(=O)c2cccc3ccccc23)c2ccccc21,Potency,[1],inactive
same,Potency,[7],inactive
same,Potency,[8],1510 nM (active)
same,Potency,[2],inactive
same,Potency,[3],inactive
same,Potency,[4],inactive
same,Potency,[5],inactive
same,max response,HaCat [6],-4.01% (inactive)
same,max response,KB-3-1,-15.1% (inactive)
same,Potency,SKOV3,inactive
CC12Cc3cn[nH]c3C=C1CCC1C2CCC2(C)C1CCC2(C)O (stereo not drawn),Potency,[4],inactive
same,max response,HaCat [6],-0.609% (inactive)
same,Potency,CRL-7250,inactive
same,Potency,SKOV3,inactive
CC(=O)O[C@H]1C[C@@H](C)O[C@H]2O[C@@H]3CC4CC[C@@H]5C(CC[C@]6(C)[C@@H](C7=CC(=O)OC7)CC[C@]56O)[C@@]4(C=O)C[C@H]3O[C@]21O (stereo partly drawn),Potency,[2],48.3 nM (active)
same,Potency,[3],68.2 nM (active)
same,Potency,[4],inactive
same,Potency,HaCat [6],172 nM (active)
same,Potency,KB-3-1,68.5 nM (active)
same,Potency,SKOV3,112 nM (active)
CC(=O)C1CCC2C3CCC4C[C@@H](O)CCC4(C)C3CCC12C (stereo partly drawn),Potency,[1],inactive
same,Potency,[5],inactive
same,max response,HaCat [6],-9.42% (inactive)
same,max response,KB-3-1,0.129% (inactive)
same,outcome,NIH3T3,inactive
CN1C(=O)C(Cc2ccc3ccccc3c2)N=C(c2ccc(O)cc2)c2cc(Cl)ccc21 (stereo not drawn),Potency,[1],inactive
same,Potency,[7],10700 nM (active)
same,Potency,[4],inactive
same,Potency,[5],inactive
same,outcome,HaCat [6],inactive
same,max response,KB-3-1,-24.1% (inactive)
same,outcome,HACAT [9],inactive
same,Potency,SKOV3,inactive
c1ccc(C2(c3ccccc3)OC[C@@H]([C@H]3CCCCN3)O2)cc1,Potency,[1],inactive
same,Potency,[7],849 nM (active)
same,Potency,[4],inactive
same,Potency,[5],inactive
same,max response,HaCat [6],4.38% (inactive)
same,max response,KB-3-1,-9.58% (inactive)
same,Potency,SKOV3,inactive
Oc1ccc2c(c1)C13CCCC[C@H]1[C@@H](C2)N(CC1CCC1)CC3,Potency,[2],23000 nM (active)
same,Potency,[3],23000 nM (active)
same,activity,[10],-7.63%
same,"activity change, negative = inhibition",[11],-6.87%
same,activity,[12],-13.8%
same,activity,[13],-7.17%
same,Potency,[4],inactive
same,Potency,[5],inactive
same,outcome,HaCat [6],inactive
same,max response,KB-3-1,-12.4% (inactive)
same,outcome,HACAT [9],inactive
